GLP1R ag: activates the human GLP-1 receptor; actives 0.007% (n = 380,000); Potency, µM (doses to about 45.6 µM), hits mostly activators; HEK293 GLP-1R CRE-luciferase, luminescence, 4-6 h; cells express a hypersensitive GLP-1R form
GLP1R cytotox: cytotoxicity in counter-screen for GLP-1R inverse agonists; HEK293 cAMP-luciferase reporter cells, luminescence, 24 h; Potency, µM (series often up to 38.3 µM), actives largely listed as inhibitors; actives 0.13% (n = 410,000);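 further: loss of luciferase light is scored as toxicity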
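Luminescence readout: signal drop marks cytotoxicity. Plated cells grew 12 h at 37 °C, 5% CO2, received 23 nL compound for 24 h, then got luciferase reagent, read after 12 min at RT.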
PTHR1 ag: activates the human parathyroid hormone receptor PTHR1. HEK293 GP2 PTHR1 cells, GloSensor cAMP luminescence, 1 h. Q03431. actives 0.075% (n = 410,000). Potency, µM (top dose mostly 115 µM), hits mostly activators; further: nearly all actives have a fitted effect of over 55% in size
Target sequence (Q03431 whole entry, looked up): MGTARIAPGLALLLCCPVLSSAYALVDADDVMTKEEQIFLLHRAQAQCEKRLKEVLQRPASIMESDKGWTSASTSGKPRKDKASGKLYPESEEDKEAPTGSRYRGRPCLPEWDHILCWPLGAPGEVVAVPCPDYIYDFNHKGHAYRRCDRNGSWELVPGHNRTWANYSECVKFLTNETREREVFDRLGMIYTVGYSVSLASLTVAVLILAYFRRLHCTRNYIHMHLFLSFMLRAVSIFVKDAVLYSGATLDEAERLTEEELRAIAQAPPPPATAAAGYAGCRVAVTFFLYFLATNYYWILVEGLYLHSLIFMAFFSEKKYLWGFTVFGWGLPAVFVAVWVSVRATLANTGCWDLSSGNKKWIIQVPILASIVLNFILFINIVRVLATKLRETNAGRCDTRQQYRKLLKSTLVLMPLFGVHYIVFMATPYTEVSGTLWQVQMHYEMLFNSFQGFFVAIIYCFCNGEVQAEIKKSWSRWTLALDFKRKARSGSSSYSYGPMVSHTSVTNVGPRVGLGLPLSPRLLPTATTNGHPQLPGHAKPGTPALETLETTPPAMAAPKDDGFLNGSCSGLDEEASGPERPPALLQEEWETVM
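HEK-293-derived GP2 cells expressing PTHR1 and a GloSensor cAMP reporter, 3,000/well, plated overnight, given luciferin plus IBMX (each 0.5 mM as added) for 1 h at 37 °C, then compound for 1 h at 37 °C. Luminescence was read after 15 min at room temperature.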
GLP-1R inv ag: GLP-1 receptor (human) inverse agonism | P43220 | HEK293 GLP-1R CRE-luciferase, luminescence, 24 h; GLP-1R form is constitutively active | actives 1.6% (n = 410,000) | Potency, µM (highest dose often 38.3 µM), actives largely listed as inhibitors; further: nearly all actives have a fitted effect of over 55% in size
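HEK293 cells stably co-expressing constitutively active GLP-1R and a cAMP-responsive luciferase reporter were seeded in DMEM with 10% Nu serum, given compounds after 12 h, and incubated 24 h at 37 deg C. Luminescence was then read.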
mIDH1 inhibitor: inhibitors of human mutant IDH1 R132H; IDH1-R132H enzyme, NADPH consumption, diaphorase/resazurin fluorescence; Potency, µM (highest dose often 76.6 µM), actives largely listed as inhibitors; AID 602179; actives 0.093% (n = 390,000); further: nearly all actives have a fitted effect of over 65% in size
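IDH1-R132H (0.5 ug/mL) preincubated 30 min with compound, then NADPH (0.016 mM) and alpha-KG (2 mM) added; 80 min at RT, pH 7.5. Remaining NADPH coupled via diaphorase/resazurin to fluorescence (540/590 nm); concentration-response curves normalized to no-enzyme control.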
LDHA block: inhibitors of human lactate dehydrogenase A | P00338 | purified LDHA, NADH/diaphorase-resazurin fluorescence; active compounds read low | activity change, % (values are at about 110 or 230 µM) | actives 0.15% (n = 480,000) | AID 1347041; in the data active means activity change below about -30%; inconclusive means mostly about -25% to -30%
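Resorufin fluorescence (ex540/em590), read at 0 and 20 min after diaphorase/resazurin addition, reports the NADH left after a 5 min room-temperature reaction of 2 nM human LDH5 with 0.06 mM NADH and 0.2 mM pyruvate.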
IDH1 autofl: interferes with resorufin fluorescence in IDH1 counter-screen | shares compounds with mIDH1 inhibitor | Resorufin detection reagent fluorescence interference, cell-free | inhibition of signal, % at 51.2 µM | 750 tested, under 10 active | AID 623980
WT IDH1 inh: inhibits human wild-type IDH1, mutant selectivity check; shares compounds with mIDH1 inhibitor; WT IDH1 enzyme, NADPH diaphorase/resazurin fluorescence; Potency, µM (highest dose often 115 µM), hits mostly inhibitors; actives 9% (n = 750); AID 623995; further: nearly all actives have a fitted effect of over 55% in size
mIDH1 confirm: confirmation of human mutant IDH1 inhibitors. actives 83% (n = 750). IDH1 R132H enzyme, NADPH diaphorase/resazurin fluorescence. Potency, µM (series often up to 76.6 µM), actives largely listed as inhibitors. shares compounds with mIDH1 inhibitor; further: nearly all actives have a fitted effect of over 50% in size
Of the large screens only hits and unclear results are named; the others gave an inactive call (follow-up assays come after a bar, where shown). Most compounds without a hit are left out; they make up all but 1.7% or so of the library. Unless noted, the call rests on the fitted dose curve; in most records, active means well fitted curve in the direction sought with a large enough effect; inconclusive means small, poorly fitted or top-dose-only effect, or another doubt; inactive means no such curve, though single readings can be large; an effect the other way counts as inactive or inconclusive.

CCCCC(=O)N1CCN(c2nc(-c3ccco3)c3c(c2C#N)CCCC3)CC1	none (no result: GLP1R ag, GLP1R cytotox, PTHR1 ag, GLP-1R inv ag, mIDH1 inhibitor)
Cc1ccc(-n2c(O)c(C=Nc3ccccc3-c3n[nH]c(=S)[nH]c3=O)c3ccccc3c2=O)c(C)c1	mIDH1 inhibitor inconclusive | IDH1 autofl inactive | WT IDH1 inh 79µM | mIDH1 confirm 35µM
O=C1C(F)=CC(COC(c2ccccc2)(c2ccccc2)c2ccccc2)OC1n1cc(F)c(=O)[nH]c1=O (stereo unspecified)	GLP1R cytotox inconclusive, GLP-1R inv ag inconclusive, mIDH1 inhibitor 26µM | IDH1 autofl inactive | WT IDH1 inh 50µM | mIDH1 confirm 11µM
O=C(O)c1ccccc1NS(=O)(=O)c1ccc(N/N=C/c2cccc(O)c2O)c([N+](=O)[O-])c1	GLP1R cytotox inconclusive, mIDH1 inhibitor 41µM | IDH1 autofl inactive | WT IDH1 inh inconclusive | mIDH1 confirm 14µM
NC(=O)Nc1cccc2ccccc12	none
O=C(CSc1nc2ccccc2nc1SCC(=O)N1CCOCC1)N1CCOCC1	none
CCOC(=O)CSC1=NC(=O)/C(=C/c2ccc(Br)cc2)S1	GLP1R cytotox inconclusive, mIDH1 inhibitor inconclusive | IDH1 autofl inactive | WT IDH1 inh 71µM | mIDH1 confirm 35µM
Cc1onc(-c2c(Cl)cccc2Cl)c1C(=O)N1CCN(c2ccccc2)CC1	GLP-1R inv ag inconclusive
COc1ccc(-c2oc(NC(=O)CCl)c(C#N)c2-c2ccc(OC)cc2)cc1	GLP1R cytotox inconclusive, GLP-1R inv ag 2.2µM, mIDH1 inhibitor 29µM | IDH1 autofl inactive | WT IDH1 inh 79µM | mIDH1 confirm 8.9µM
COCCN(CC(N)=O)S(=O)(=O)c1cccc(Cl)c1	none (no result: GLP1R ag, GLP1R cytotox, PTHR1 ag, GLP-1R inv ag, mIDH1 inhibitor)
O=c1cc(N2CCCCC2)c(-c2ccccc2)nn1Cc1c(Cl)cccc1Cl	GLP1R cytotox inconclusive, GLP-1R inv ag inconclusive, mIDH1 inhibitor 21µM | IDH1 autofl inactive | WT IDH1 inh inactive | mIDH1 confirm 14µM
CCc1cc(C(=O)c2ccc(OC)cc2)c(NC(=O)CN2CCCC2)s1	GLP-1R inv ag inconclusive, mIDH1 inhibitor 46µM | IDH1 autofl inactive | WT IDH1 inh inactive | mIDH1 confirm 16µM
Cc1ccc2c(c1)c1c3n2CCN(C(=O)CCl)C3CCC1 (stereo unspecified)	GLP-1R inv ag inconclusive, mIDH1 inhibitor 46µM | IDH1 autofl inactive | WT IDH1 inh inconclusive | mIDH1 confirm 16µM
O=C(CN1C(=O)COc2ccc(S(=O)(=O)N3CCCCCC3)cc21)Nc1cccc(Cl)c1	GLP-1R inv ag inconclusive, mIDH1 inhibitor inconclusive (no result: GLP1R ag) | IDH1 autofl inactive | WT IDH1 inh inactive | mIDH1 confirm inconclusive
Cc1ccc(C)c(-c2csc(N)c2C#N)c1	none (no result: GLP1R ag, GLP1R cytotox, PTHR1 ag, GLP-1R inv ag, mIDH1 inhibitor)
CN1CC(c2ccccn2)C2(SC(=S)N(Cc3ccccc3)C2=O)C12C(=O)Nc1ccccc12 (stereo unspecified)	GLP-1R inv ag inconclusive, mIDH1 inhibitor inconclusive | IDH1 autofl inactive | WT IDH1 inh inactive | mIDH1 confirm 20µM
CN(C)S(=O)(=O)N(CC(=O)Nc1ccc(Cl)cc1)c1ccccc1	none (no result: GLP1R ag, GLP1R cytotox, PTHR1 ag, GLP-1R inv ag, mIDH1 inhibitor)

From PubChem BioAssay
